The whole screen tested about 310,000 compounds, of which about 2,200 (0.71%) showed an effect of 50% or more. The effect is printed as a negative number. The sample holds strong results, similar compounds and a random draw of the others, so the mix is not that of the screen.
Target: human ether-à-go-go-related gene (hERG) potassium channel (human, UniProt Q12809)
Test: primary screen, population patch clamp on CHO cells stably expressing hERG; higher = less effect of the substance

Sequence of human ether-à-go-go-related gene (hERG) potassium channel (Q12809 whole entry, looked up): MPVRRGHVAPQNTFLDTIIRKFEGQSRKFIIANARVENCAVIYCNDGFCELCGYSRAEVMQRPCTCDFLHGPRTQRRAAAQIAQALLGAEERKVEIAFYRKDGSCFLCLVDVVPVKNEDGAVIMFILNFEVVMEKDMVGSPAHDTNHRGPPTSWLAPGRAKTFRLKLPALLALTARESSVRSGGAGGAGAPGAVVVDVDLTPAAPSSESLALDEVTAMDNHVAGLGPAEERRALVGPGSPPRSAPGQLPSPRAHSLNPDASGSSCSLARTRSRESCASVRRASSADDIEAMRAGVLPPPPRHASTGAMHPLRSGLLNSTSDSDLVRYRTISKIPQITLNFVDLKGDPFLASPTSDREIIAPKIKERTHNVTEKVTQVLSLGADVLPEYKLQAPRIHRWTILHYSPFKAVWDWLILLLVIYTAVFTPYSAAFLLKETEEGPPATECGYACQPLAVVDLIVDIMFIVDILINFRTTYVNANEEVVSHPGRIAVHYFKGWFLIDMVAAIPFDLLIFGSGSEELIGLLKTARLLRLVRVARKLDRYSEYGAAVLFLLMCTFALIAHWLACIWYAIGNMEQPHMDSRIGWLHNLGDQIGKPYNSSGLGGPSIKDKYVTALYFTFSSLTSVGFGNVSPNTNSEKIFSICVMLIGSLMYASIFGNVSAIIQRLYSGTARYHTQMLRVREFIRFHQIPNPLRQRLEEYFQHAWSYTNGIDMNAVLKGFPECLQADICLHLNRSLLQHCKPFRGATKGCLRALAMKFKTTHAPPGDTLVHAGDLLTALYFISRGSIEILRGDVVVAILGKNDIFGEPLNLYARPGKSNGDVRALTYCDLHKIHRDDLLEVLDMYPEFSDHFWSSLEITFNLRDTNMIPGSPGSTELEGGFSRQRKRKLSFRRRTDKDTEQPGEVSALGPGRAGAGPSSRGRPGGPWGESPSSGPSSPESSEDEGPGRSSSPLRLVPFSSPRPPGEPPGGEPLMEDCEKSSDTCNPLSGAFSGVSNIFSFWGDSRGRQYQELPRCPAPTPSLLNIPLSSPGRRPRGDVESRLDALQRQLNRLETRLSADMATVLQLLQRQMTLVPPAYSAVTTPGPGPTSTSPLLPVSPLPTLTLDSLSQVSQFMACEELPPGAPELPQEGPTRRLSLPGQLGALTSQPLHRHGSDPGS

Going from `COc1ccc(/C=C2\SC(=S)N(N3CCOCC3)C2=O)c(OC)c1` to `Br.COc1ccc(C2=CSC3=NCCN23)cc1OC`, the “hERG current change (%, negative = inhibition) at 1uM” value falls from 10.2% to 7.66%.

Going from `CCOC(=O)c1c(C)[nH]c(C)c1C(=O)CSc1nc2ccccc2[nH]1` to `CCn1c(SCC(=O)N/N=C/c2c[nH]c3ccccc23)nnc1-c1ccc(C)cc1`, the “hERG current change (%, negative = inhibition) at 1uM” value falls from 13.8% to 9.39%.

First: O=c1c(Cc2ccc(F)cc2)c(O)ccn1CCCn1ccnc1
Second: O=C(c1cc([N+](=O)[O-])ccc1Cl)N1CCN(c2ccc(F)cc2)CC1
The “hERG current change (%, negative = inhibition) at 1uM” value of the first is higher: 20.5% for the first, 0.85% for the second.

First: COc1ccc(CCNC(=O)CC(c2ccccc2)c2cccc(C)c2O)cc1OC (stereo not shown)
Second: COc1ccc(CCNC(=O)/C=C/c2ccco2)cc1OC
The “hERG current change (%, negative = inhibition) at 1uM” value of the first is higher: 6% for the first, 5.95% for the second.

Going from `OCCC1CN(Cc2cccc(-c3ccco3)c2)CCN1Cc1ccsc1` (stereo not shown) to `O=C(Nc1ccc(N2CCN(C(=O)c3cccs3)CC2)cc1)c1ccco1`, the “hERG current change (%, negative = inhibition) at 1uM” value rises from -17.3% to 17.4%.

Compared with `CC(C)NC(=S)N=Nc1c(O)[nH]c2ccc([N+](=O)[O-])cc12`, `Cc1ccc([N+](=O)[O-])cc1S(=O)(=O)Nc1ccc(O)c(Sc2ncn[nH]2)c1` is lower in “hERG current change (%, negative = inhibition) at 1uM” value: 18.4% for the first, 14.7% for the second.

Compared with `COc1cccc(OC)c1C(=O)Nc1ccnn1C`, `COc1cccc(OC)c1C(=O)Nc1ccncc1` is higher in “hERG current change (%, negative = inhibition) at 1uM” value: -75.9% for the first, 17.4% for the second.

First: Cn1nccc1NC(=O)NC(=O)c1c(Cl)cccc1Cl
Second: O=C(NCc1ccc2c(c1)OCO2)c1cc(-c2ccccc2Cl)on1
The “hERG current change (%, negative = inhibition) at 1uM” value of the first is lower: 8.82% for the first, 12.4% for the second.

First: O=C(Cn1nnc2ccccc21)N1CCCCC1
Second: O=C(O)CSC1=NC(=Nc2cccc(Cl)c2)C2(CCCCC2)N1c1ccccc1
The “hERG current change (%, negative = inhibition) at 1uM” value of the first is lower: 2.74% for the first, 19.9% for the second.

Compared with `O=C(CN1CCN(C(=O)c2cccs2)CC1)Nc1ccc(Br)cc1`, `O=C(CN1CCN(C(=O)c2ccco2)CC1)Nc1ccc(Br)cc1` is higher in “hERG current change (%, negative = inhibition) at 1uM” value: -68.2% for the first, 10.5% for the second.

Going from `O=C(NCCN1CCN(C(=O)c2cccs2)CC1)C(=O)Nc1ccc(Br)cc1` to `CCC(=O)Nc1ccc(N2CCN(C(=O)c3cccs3)CC2)cc1`, the “hERG current change (%, negative = inhibition) at 1uM” value rises from -44.8% to 3.02%.

Compared with `O=C(CN1CCN(C(=O)c2ccccc2F)CC1)Nc1ccc(Br)cc1`, `O=C(CN1CCN(Cc2ccccc2)CC1)Nc1ccc(Br)cc1` is higher in “hERG current change (%, negative = inhibition) at 1uM” value: -56.5% for the first, -48.3% for the second.

First: O=C(Nc1ccc(N2CCN(C(=O)c3cccs3)CC2)cc1)c1ccc(Br)o1
Second: O=C(Nc1ccc(N2CCN(C(=O)c3cccs3)CC2)cc1)c1ccc([N+](=O)[O-])o1
The “hERG current change (%, negative = inhibition) at 1uM” value of the first is lower: -52.7% for the first, -15.8% for the second.

Going from `Cc1ccc(NC(=O)c2ccc3ccccc3n2)cc1S(=O)(=O)N1CCOCC1` to `CCC1(CC)NC(=O)N(CC(=O)Nc2ccc(S(=O)(=O)N3CCOCC3)cc2)C1=O`, the “hERG current change (%, negative = inhibition) at 1uM” value falls from 14% to 3.3%.

First: CCOP1(=S)Oc2cc3c(cc2C(C(=O)OC)(C(F)(F)F)O1)OCO3 (stereo not shown)
Second: Cc1ccccc1N(CC(=O)NCc1ccc2c(c1)OCO2)C(=O)CCC(=O)Nc1ccccn1
The “hERG current change (%, negative = inhibition) at 1uM” value of the first is lower: 5.27% for the first, 6.43% for the second.

Compared with `Cn1c(=O)n(C)c2cc(N3CCCC3)c(NC(=O)c3cccc(F)c3)cc21`, `Cc1cccc(N2CCN(C(=O)c3cc(S(=O)(=O)N(C)C)ccc3N3CCCC3)CC2)c1C` is lower in “hERG current change (%, negative = inhibition) at 1uM” value: 10.3% for the first, 5.76% for the second.

Going from `Br.Cc1ccc(C2=CSC3=NCCN23)cc1` to `Br.CCc1ccc(C2=CSC3=NCCN23)cc1`, the “hERG current change (%, negative = inhibition) at 1uM” value falls from 11.3% to 1.72%.

First: CCOc1ccc(C2=CSC3=NCCN23)cc1Cl
Second: CCCOc1ccc(C2=CSC3=NCCN23)cc1Cl
The “hERG current change (%, negative = inhibition) at 1uM” value of the first is higher: 10.2% for the first, -23.5% for the second.

Going from `O=[N+]([O-])c1ccc(C2=CSC3=NCCN23)cc1` to `COc1ccc(C2=CSC3=NCCN23)cc1[N+](=O)[O-]`, the “hERG current change (%, negative = inhibition) at 1uM” value rises from -0.955% to 2.48%.

Going from `CCOc1ccc(C2=CSC3=NCCN23)cc1[N+](=O)[O-]` to `CCCOc1ccc(C2=CSC3=NCCN23)cc1[N+](=O)[O-]`, the “hERG current change (%, negative = inhibition) at 1uM” value falls from -61% to -68.4%.

First: Br.CC(C)Cc1ccc(C2=CSC3=NCCN23)cc1
Second: CCCOc1ccc(C2=CSC3=NCCN23)cc1.Cl
The “hERG current change (%, negative = inhibition) at 1uM” value of the first is lower: -60.9% for the first, -0.939% for the second.

First: CCCCOc1ccc(C2=CSC3=NCCN23)cc1[N+](=O)[O-]
Second: CCCCn1c(N)c(N(CCOC)C(=O)CN2CC=C(c3ccccc3)CC2)c(=O)[nH]c1=O
The “hERG current change (%, negative = inhibition) at 1uM” value of the first is lower: -52.1% for the first, 10.3% for the second.

First: O=C(Cn1nnc(-c2ccc(Cl)cc2)n1)NC1CCS(=O)(=O)C1 (stereo not shown)
Second: C=CCS(=O)(=O)N1CCCC(C(=O)c2cccc(Cl)c2)C1 (stereo not shown)
The “hERG current change (%, negative = inhibition) at 1uM” value of the first is lower: 0.0052% for the first, 14.2% for the second.

Compared with `Cc1ccc(Cn2c(N)c(S(=O)(=O)c3cccs3)c3nc4ccccc4nc32)cc1`, `COc1ccc(C(=O)N2N=C(c3cccc(NS(C)(=O)=O)c3)CC2c2cccs2)cc1` (stereo not shown) is lower in “hERG current change (%, negative = inhibition) at 1uM” value: 5.35% for the first, -22.1% for the second.

Going from `O=C1c2ccccc2C(=O)C1c1ccnc2ccccc12` to `N#Cc1ccccc1CSc1ccc(-c2nc3ccccc3[nH]2)cn1`, the “hERG current change (%, negative = inhibition) at 1uM” value rises from 11.7% to 16.2%.

Compared with `CCC1CCC(N2CCN(c3ccc([N+](=O)[O-])cc3)CC2)CC1` (stereo not shown), `CC1CCC(N2CCN(c3ccc([N+](=O)[O-])cc3)CC2)CC1` (stereo not shown) is higher in “hERG current change (%, negative = inhibition) at 1uM” value: -74.5% for the first, -67.8% for the second.

Compared with `CCCN1CCC(N2CCN(c3ccc([N+](=O)[O-])cc3)CC2)CC1`, `CCN1CCC(N2CCN(c3ccc(Cl)cc3)CC2)CC1` is higher in “hERG current change (%, negative = inhibition) at 1uM” value: -62.7% for the first, 10.7% for the second.

Going from `CCN1CCC(N2CCN(c3ccc(F)cc3)CC2)CC1` to `CCC1CCC(N2CCN(c3ccc(F)cc3)CC2)CC1` (stereo not shown), the “hERG current change (%, negative = inhibition) at 1uM” value falls from 10.6% to -2.92%.

Compared with `O=[N+]([O-])c1ccc(N2CCN(c3ccccc3)CC2)cc1`, `O=[N+]([O-])c1ccc(N2CCN(c3ccc(F)cc3)CC2)cc1` is lower in “hERG current change (%, negative = inhibition) at 1uM” value: 9.45% for the first, 5.71% for the second.

First: O=[N+]([O-])c1ccc(N2CCN(CC3CCCCC3)CC2)cc1
Second: CN(C)S(=O)(=O)c1ccc(N2CCCC2)c(C(=O)N2CCN(c3ccc([N+](=O)[O-])cc3)CC2)c1
The “hERG current change (%, negative = inhibition) at 1uM” value of the first is higher: -23% for the first, -84% for the second.

Compared with `Cc1ccnc(N2C(=O)OC(C)(C)C2(C)O)c1` (stereo not shown), `Cc1cc(OC(C)C(=O)NCc2cccnc2)c2c(C)cc(=O)oc2c1` (stereo not shown) is higher in “hERG current change (%, negative = inhibition) at 1uM” value: -0.922% for the first, 9.3% for the second.

Going from `O=C(NS(=O)(=O)c1ccccc1)c1ccccc1O` to `Cc1ccccc1CNC(=O)Cc1ccccc1[N+](=O)[O-]`, the “hERG current change (%, negative = inhibition) at 1uM” value falls from 0.636% to 0.014%.

Compared with `Cc1c(C(=O)Nc2cccc([N+](=O)[O-])c2)sc2ncn(CC(=O)N3CCOCC3)c(=O)c12`, `O=C(c1cc([N+](=O)[O-])ccc1N1CCOCC1)N1CCOCC1` is lower in “hERG current change (%, negative = inhibition) at 1uM” value: 14.1% for the first, 12.4% for the second.

Going from `CCc1nnc(NC(=O)c2ccc(-c3ccccc3F)o2)s1` to `Cc1nc(C)c(C(=O)Nc2nc3c(C)cccc3s2)o1`, the “hERG current change (%, negative = inhibition) at 1uM” value falls from 11.7% to -4.12%.

Going from `Cc1cc(N2CCC(C)CC2)nc(-n2nc(C)cc2C)n1` to `Cc1cc(N2CCN(c3ccccc3)CC2)nc(-n2nc(C)cc2C)n1`, the “hERG current change (%, negative = inhibition) at 1uM” value falls from -9.09% to -51%.

Going from `Cc1cc(C)n(-c2nnc(N3CCN(c4ccccc4)CC3)nn2)n1` to `O=C(c1cc([N+](=O)[O-])ccc1Cl)N1CCN(c2ccccc2)CC1`, the “hERG current change (%, negative = inhibition) at 1uM” value falls from 4.59% to 4.13%.

Going from `O=C(Cc1cccc(NC(=O)C2CCCN(C(=O)C3CCC3)C2)c1)Nc1cccc(C(=O)N2CCCC2)c1` (stereo not shown) to `Cc1ccc(S(=O)(=O)N2CCN(C(=O)c3cc(S(=O)(=O)N(C)C)ccc3N3CCCC3)CC2)cc1`, the “hERG current change (%, negative = inhibition) at 1uM” value rises from 9.32% to 13.1%.

First: Cc1cccc(C(=O)N/N=C/c2ccc(OC3CSC3)cc2)c1
Second: COc1cccc(C(=O)N/N=C/c2ccc(OC3CSC3)cc2)c1
The “hERG current change (%, negative = inhibition) at 1uM” value of the first is lower: -59.8% for the first, 12.7% for the second.

First: O=C(N/N=C/c1ccc(OC2CSC2)cc1)c1ccccc1
Second: O=C(CSc1ccc(-c2ccccc2)nn1)Nc1ccc2c(c1)OCCO2
The “hERG current change (%, negative = inhibition) at 1uM” value of the first is lower: -0.636% for the first, 8.92% for the second.

Compared with `CN(CC(=O)Nc1ccccc1C(F)(F)F)C(=O)COc1ncnc2sccc12`, `O=C(O)CCC(=O)NCc1cn(-c2ccccc2)nc1-c1cccc(Br)c1` is higher in “hERG current change (%, negative = inhibition) at 1uM” value: 6.31% for the first, 9.76% for the second.

Compared with `C=CCn1c(SCC(=O)NC(=O)NCC(C)C)nnc1C1CCCCC1`, `COc1ccc(CN2CCC(N3CC(C)OC(C)C3)CC2)c(OC)c1OC.O=C(O)C(=O)O` (stereo not shown) is lower in “hERG current change (%, negative = inhibition) at 1uM” value: 13.9% for the first, 2.62% for the second.

First: O=C(c1cc([N+](=O)[O-])ccc1Cl)N1CCN(c2ccc([N+](=O)[O-])cc2)CC1
Second: O=C(c1cc([N+](=O)[O-])ccc1N1CCOCC1)N1CCN(c2ccc([N+](=O)[O-])cc2)CC1
The “hERG current change (%, negative = inhibition) at 1uM” value of the first is higher: -58.8% for the first, -74% for the second.

Going from `O=C(c1cc([N+](=O)[O-])ccc1N1CCOCC1)N1CCN(c2ccccc2)CC1` to `CCOc1ccc(CCNC(=O)/C=C/c2ccco2)cc1OCC`, the “hERG current change (%, negative = inhibition) at 1uM” value falls from 7.19% to -170%.

Going from `COc1ccc(-c2cc(-c3cccs3)nc(OC)c2C#N)cc1OC` to `CCOc1ccc(CCNC(=O)COC(=O)/C=C/c2ccco2)cc1OCC`, the “hERG current change (%, negative = inhibition) at 1uM” value falls from 24.6% to 15.9%.

— publication PMC4336329 (PLoS ONE, 2015)
